# Experimental data: PubChem BioAssay AID1508600 (Functional Genomics Laboratory (NCATS/FGL), 2020)
# The campaign covered roughly 53,000 sequences. About 3,700 (7%) were called active.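 Rule for the calls: active = gene knockdowns whose robust z-score for IL-1 alpha signal is at least 2 or at most -2, so actives lie on both sides; inactive = the rest.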 This excerpt belongs to a sample that is enriched for actives.
# Experiment: Components of the Cytosolic LPS Sensing Pathway: Gene Identification via Genome-wide siRNA Screen;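 note: robust z of the log signal after scaling to non-targeting control siRNA wells of the plate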
# Settings: RAW264.7 macrophages, IL-1a HTRF, actives lie on both sides, screened at 100 nM (by protocol), cells primed 5 h with Pam3CSK4 first
# In short: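 Mouse macrophage line RAW264.7 is transfected with siRNA (100 nM final), grown 48h, primed with TLR ligand Pam3CSK4 5 h and given intracellular LipidA 24 h. IL-1a in supernatant is read by HTRF and viability by luminescence.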
row,Sequence,z-score
1,UGGCAAGAUUGAAACCAUATT against Hnrnpa3,-1.61 (inactive)
2,GCAGGAGUUUAUCAGAGGATT against Prim2,-1.64 (inactive)
3,GGCUCAGUGAGUUUCAGAATT against Snx25,3.66 (active)
4,GGGAAAUGUUGUAGUAGAUTT against Rars2,0.535 (inactive)
5,CCGAAUACGUGAAGACGCATT against Slc25a1,-0.967 (inactive)
6,GGUAUUGGGCCAUUGGUUGTT against Mapkapk3,0.705 (inactive)
7,GGAGCACUUAGAAAUGUCCTT against Olfr342,-0.174 (inactive)
8,UGCGAGCUCACUGAUGUACTT against Adam34l,-1.69 (inactive)
9,GGAUGUGUUACUUACCAAATT against Map4,0.607 (inactive)
10,GGAGGAAAUACAUGAUAAATT against Strap,-0.159 (inactive)
11,GGUCACCUUAUAAUUGCCCTT against Btd,-2.83 (active)
12,GCCAGUCAGAUGUACAGUCTT against Pbx1,3.28 (active)
13,GGAGAAGGAGCAGAUUAAATT against Krt8,2.07 (active)
14,GUCAGAACAAAACCAAAUGTT against E330013P04Rik,-0.152 (inactive)
15,GGAGGCUUAUCCUAAAAAGTT against 6330444E15Rik,-1.02 (inactive)
16,GGACAAAUGAACAUGCUGATT against Edn2,-2.26 (active)
17,GGACAAGAUAGGAGGAGACTT against Abhd16a,-0.776 (inactive)
18,UUUGCAUGUACAGAAUGCUTT against Olfr312,1.54 (inactive)
19,CGAGCUGGAUCUGUUUAGATT against Nsmce1,0.357 (inactive)
20,GGCAGUGGAGCUGGACAAATT against Nkx2-5,2.45 (active)
21,GGAUGUUAUUCAGUUUUCATT against BC051019,2.37 (active)
22,GGUGAUGCGAUCUUCUUUATT against Anxa10,1.76 (inactive)

row,Sequence,z-score
1,CGCAGGUAAUUUGUUUGUGTT against Mtnr1b,1.16 (inactive)
2,GGUUCCUGGGAACCUAAGUTT against Med25,2.02 (active)
3,GGUAUUUUUUUCUCAGCCATT against Dhdh,-0.937 (inactive)
4,GCCCUCAUACCUACUAUGUTT against 4631405J19Rik,0.787 (inactive)
5,GGAUUGUAAUAAUGGAGCCTT against H2-M10.4,2.94 (active)
6,GGGCCAUACCAUUUGGGUGTT against Wdr38,0.142 (inactive)
7,GGAGAAAAAGAUCUCAGCUTT against D830039M14Rik,-0.021 (inactive)
8,GCCUAUUUCCGUGAACCCGTT against Mgmt,-1.04 (inactive)
9,GCCAAACGUGGGUUUGAUATT against Ccna1,4.74 (active)
10,GCUCGGUAGGUAUUUUCUGTT against Tmem164,-0.13 (inactive)
11,GGAACACUACCGUUUUGGGTT against Ehd2,2.55 (active)
12,CCCAUGGAAAUCCUCAGUATT against Ctsa,-2.1 (active)
13,GGAAGUAAAGAGGAUCUCATT against Vat1l,-0.678 (inactive)
14,GGAAGAUAUUGCUGUUGGATT against Mbd4,0.823 (inactive)
15,GGAUGAACCAAACCAAUAATT against Mgat4d,2.24 (active)
16,GGUAGAAUGUGUGAUACCCTT against Rogdi,0.205 (inactive)
17,GGUGAUUGGGAAUUGAAAATT against F3,0.341 (inactive)
18,GGAAAGUUCCCAUGUUCUCTT against Mgat4f,1.33 (inactive)
19,GCAGCAGUAAUGAUGGAUCTT against Ncoa3,2.47 (active)
20,GUAUAGUGUAUCUCAUCAUTT against Olfr1107,1.56 (inactive)
21,GGCGGCACGUUCACCUAAATT against Rnps1,1.86 (inactive)
22,GCAAGAUUCAGAGUGCAGCTT against Txlng,-1.09 (inactive)

row,Sequence,z-score
1,GGCGAAGGAGAAGAAUUAATT against Rhox5,0.352 (inactive)
2,GCGAGCCAAGUUUGAACUUTT against Elovl6,1.42 (inactive)
3,CCUUAUGAAUCCCGAGUACTT against Bmp6,-0.0506 (inactive)
4,CCACUUAAAAUUCAUUCCUTT against Arl6ip1,-0.21 (inactive)
5,GGUGAUUAGCAAUCAUCAGTT against Zfp942,-0.295 (inactive)
6,GGAACAAGUUUGUGCUUUCTT against Cpd,0.728 (inactive)
7,CCAGUAUAUUCUGAGGGUUTT against Isl1,0.374 (inactive)
8,GCUCAUACCUAUCUCAAGGTT against Tnfsf9,0.365 (inactive)
9,GGACAACGAGUGUCUGGGUTT against Cx3cr1,4.8 (active)
10,GGUUCUACAUGUGAAACAATT against Zfp143,-2.15 (active)
11,GCUGUACACAGUGAGGAAGTT against Gcat,5.42 (active)
12,GGUAUUUGUGCCAAUUGCCTT against Ccr6,-0.302 (inactive)
13,CCUUAGUAACAGCACUAGCTT against Lrfn2,-0.228 (inactive)
14,GGGAGGGUGUGCAAAAGUUTT against Arl4d,1.26 (inactive)
15,GGAUAAAGGCAAAGACAAATT against Rsrc1,0.891 (inactive)
16,CGAGAUUGUGCUGAUAGAGTT against Nptx2,0.533 (inactive)
17,GCUAAGUCGGAUGAUAGAATT against Ttc16,-0.742 (inactive)
18,GCUUUUUGUGAAACUGGCCTT against Pstpip2,0.191 (inactive)
19,GGUUGAAAAUGUUGUCAGGTT against Atpsckmt,-0.733 (inactive)
20,GGUGUAUGCGUCACUAGAATT against Rxra,0.0162 (inactive)
21,GGAUUCAGAAGGCCUCAGUTT against Olfr399,0.132 (inactive)
22,GGGAAAGAUUCAUGUUACUTT against Mug2,-0.804 (inactive)

row,Sequence,z-score
1,CGGGCUAUCUGGAACUAUATT against Sesn1,-0.466 (inactive)
2,CCGUGGAAACAGUCCUGAATT against Nudcd1,0.646 (inactive)
3,GGGCUGUUCUACUUAGUUATT against N6amt1,0.573 (inactive)
4,GCCGCUGCACUACAAUUUGTT against Trhde,0.717 (inactive)
5,GGCGACAAGCAACUUAUAATT against Mgat4c,3.25 (active)
6,GGUCUACGACCGAUGUUCUTT against 9530003J23Rik,0.729 (inactive)
7,GCCAAACUUACGUUUUUGATT against Trak2,0.81 (inactive)
8,GGAUGGAGAGAACUACUUATT against Gltpd2,0.999 (inactive)
9,GGUACAAACACGAUCAAGGTT against Aox4,0.654 (inactive)
10,CGGUUUCACGAAUUCCUCCTT against Scaper,-2.16 (active)
11,GGAGCAGUUACAGGAAAUCTT against Cdr2,-2.11 (active)
12,GGAAACAGAUUUAAAGUGATT against Efcc1,1.03 (inactive)
13,GGAAAAGUUAGCGUGUAAUTT against Prkcz,-1.66 (inactive)
14,GCAAACUCCAGCUCAACGATT against Galnt4,-1.19 (inactive)
15,GGAGUACGAGCAAAUGGUGTT against Nfkbia,0.5 (inactive)
16,GGCUUCCACGUAAUUGUCCTT against Six3os1,0.649 (inactive)
17,GGCUUUUUGCUUCACUACUTT against Slco4c1,1.06 (inactive)
18,GGAUUAGGAUCAGCAGGAUTT against Accs,1.01 (inactive)
19,GGGUGAUUUCUACCUUCAATT against D630003M21Rik,-0.496 (inactive)
20,GCAAAGGAGGCUUCUAUUGTT against Olfr380,-0.803 (inactive)
21,CCAAAUCUGGUGUGAUUCATT against Arhgef4,-0.923 (inactive)
22,GGCGGUAACCACUUUCACGTT against Mycn,-0.567 (inactive)

row,Sequence,z-score
1,GGCUGCAUUACCCAGCUUATT against Olfr853,0.719 (inactive)
2,GCACAGCUACCAUUCACAATT against Nxpe2,-1.97 (inactive)
3,GGUCAUGGUCUGAGAUUCUTT against Txnl4a,-2.34 (active)
4,GGACCUCAGUCACUUCCAATT against Etv4,2.93 (active)
5,GGGAGCCAAUGAAAUCAAGTT against Hmbox1,3.31 (active)
6,GUUAUAGCGGCGAAGGUGUTT against Maml3,1.02 (inactive)
7,GGAGCAACACUUGCGUACUTT against Ccnq,1.32 (inactive)
8,GCGGCUCUUACGAGGUUUATT against Upk3a,0.024 (inactive)
9,GGGUGAUUUCUAUUCACUATT against Pam,-0.633 (inactive)
10,CAUUUACAUUCUUAUUACCTT against Olfr473,-1.43 (inactive)
11,GGACAAGAUGUUGAGUAUUTT against Plrg1,-2.23 (active)
12,GGACAAGUUGUUGGACUACTT against Hltf,-1.02 (inactive)
13,GGCUUAAUGUUGCUUCAGATT against Aven,-0.959 (inactive)
14,GGGCUCCACAUGUUUGCAUTT against Ehmt1,0.392 (inactive)
15,GGCUGCUUAACCUUGAUAATT against Lrrd1,0.529 (inactive)
16,ACAUUUAUCACGACCCUUCTT against Olfr777,1.3 (inactive)
17,GGAAUAUCUGAUAUCAGUATT against Mdga2,0.0727 (inactive)
18,GGAAACGUAUGAACAAUAATT against Sema4f,0.896 (inactive)
19,GGGCACUGGAACAGAUUUUTT against Ccnh,4.27 (active)
20,GGUUAUUACGUAGUUGGUATT against Cd46,0.683 (inactive)
21,CGUGAAGAUUGACGUGUUUTT against Pcyox1,1.06 (inactive)
